Structures are written as SMILES.

For the assay, the target named is NADPH oxidase 5 (Homo sapiens) (UniProt Q96PH1). Nature of the assay: compounds shifting NOX5 Amplex Red fluorescence – cell-based, HEK293-NOX5, NOX inhibitor project, primary screen (AID 1161). Particulars: HEK293-NOX5, ionomycin, 45 min, higher = more signal.
Chain of NADPH oxidase 5 (Homo sapiens) (Q96PH1 whole entry, looked up): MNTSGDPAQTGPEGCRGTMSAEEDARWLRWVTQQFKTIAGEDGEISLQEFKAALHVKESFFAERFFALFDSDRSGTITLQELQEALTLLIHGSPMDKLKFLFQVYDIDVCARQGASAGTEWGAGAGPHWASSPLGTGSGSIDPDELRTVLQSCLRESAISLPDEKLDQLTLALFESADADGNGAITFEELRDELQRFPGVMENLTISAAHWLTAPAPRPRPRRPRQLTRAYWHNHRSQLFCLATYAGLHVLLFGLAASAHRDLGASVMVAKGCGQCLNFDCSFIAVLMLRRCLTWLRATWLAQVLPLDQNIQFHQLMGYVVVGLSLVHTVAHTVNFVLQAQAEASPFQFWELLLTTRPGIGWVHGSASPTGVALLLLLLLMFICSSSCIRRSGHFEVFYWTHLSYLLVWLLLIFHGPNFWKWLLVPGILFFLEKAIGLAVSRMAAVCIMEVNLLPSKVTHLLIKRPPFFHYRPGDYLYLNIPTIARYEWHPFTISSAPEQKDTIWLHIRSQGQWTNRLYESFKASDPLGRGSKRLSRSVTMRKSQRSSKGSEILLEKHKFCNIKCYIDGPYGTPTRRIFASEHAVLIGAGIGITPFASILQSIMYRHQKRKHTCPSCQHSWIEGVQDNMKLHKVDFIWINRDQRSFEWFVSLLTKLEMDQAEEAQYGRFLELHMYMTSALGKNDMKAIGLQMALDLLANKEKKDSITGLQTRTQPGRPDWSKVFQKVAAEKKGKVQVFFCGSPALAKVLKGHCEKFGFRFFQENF
For the molecule `O=C(CS)NCCCCCNC(=O)[C@@H]1C[C@@H]2C(=O)NCC(=O)N2[C@@H]1c1cccc(OCCO)c1`, the z-score was determined as 1.49.

In the case of `O=C(CS)NCCCCCNC(=O)[C@H]1C[C@H]2C(=O)NCC(=O)N2[C@H]1c1cccc(OCCO)c1`, the z-score is 0.664.

Turning to `CN(C)CCCCNC(=O)[C@@H]1C[C@@H]2C(=O)N[C@@H](CCCCN)C(=O)N2[C@@H]1c1ccc(O)cc1`, the z-score is 0.81.

For `COc1ccc(CCNC(=O)[C@@]2(C)c3ccccc3C(=O)N(c3ccc(C)cn3)[C@H]2c2ccc(CO)cc2)cc1`, the z-score was -1.81.

Take `O=C(NCCN1CCOCC1)[C@@H]1c2ccccc2C(=O)N(Cc2cc(C(F)(F)F)cc(C(F)(F)F)c2)[C@H]1c1ccc(CO)cc1`: the z-score worked out at 2.36.

Take `O=C(NCc1ccccc1)[C@@H]1c2ccccc2C(=O)N(C2Cc3ccccc3C2)[C@H]1c1ccc(CO)cc1`: the z-score was -1.41.

On to `COCCOC(=O)N1C(=O)[C@@]2(c3cc(C#CC4(O)CCCCCC4)ccc31)[C@H](C(=O)Nc1nc3ccccc3s1)[C@H]1C(=O)O[C@H](c3ccccc3)[C@H](c3ccccc3)N1[C@@H]2c1ccccc1OCCO`, for which the z-score is 0.908.

Consider `CC1CC/C=C\[C@H]2OC34C=CCN(c5ccc6ccccc6c5)C(=O)[C@H]3N(CCO)C(=O)[C@@H]4C2C(=O)O1` (stereo not given in full), for which the z-score stood at 2.4.

Take `O=C1O[C@@H](c2ccccc2)[C@@H](c2ccccc2)N2[C@@H](c3ccc(OCCO)cc3)[C@]3(C(=O)Nc4ccc(C#CCCO)cc43)[C@@H](C(=O)NC[C@H](O)c3ccccc3)[C@H]12`: the z-score is 0.235.

With `O=C1OCCC/C=C\[C@H]2OC34C=CCN(c5ccc6ccccc6c5)C(=O)[C@H]3N(CCCCCO)C(=O)[C@@H]4C12` (stereo not given in full), the z-score is 1.58.
